# Source: PubChem
# IL1B secr inh: inhibitors of inflammasome signaling (IL-1 beta secretion); activity change, % at 57.5 µM; AID 743279; hit rate 4.7% among 360,000; THP-1 LPS/ATP IL-1B secretion, AlphaLISA, 16 h; hits give low values; in the data active means activity change below about -50%; inconclusive means mostly about -30% to -49%
#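 Secreted IL-1B measured by AlphaLISA bead assay after 16 h compound exposure of THP-1 cells; compounds (final up to 57.5 uM) added 1 h before LPS (250 ng/mL) and ATP (1.25 mM) stimulation; lower signal means less secretion.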
# DT40 TDP1 no CPT: qHTS for Inhibitors of human tyrosyl-DNA phosphodiesterase 1 (TDP1): qHTS in cells in absence of CPT; AID 686978, 2013; hit rate 15% among 420,000; DT40 Tdp1-/- hTDP1 cells, no CPT, ATP luminescence, 48 h; Potency, µM (titrated, usually from 46.2 µM), without a hit: at the highest dose activity change, negative = growth inhibition, usual class: inhibitors; further: potency means the concentration at half of the fitted maximal effect; nearly all actives have a fitted effect of over 55% in size
#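 Luminescent ATP content (CellTiter-Glo) served as the growth readout. Knockout chicken DT40 cells expressing human TDP1 were exposed to compounds without camptothecin for a minimum 48 hr at 37 °C.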
# ELG1 repair inh: inhibitors of ELG1-dependent DNA repair in HEK293T cells | AID 504467 | hit rate 2.3% among 330,000 | Potency, µM (titrated, usually from 46.1 µM), for the others: top-dose activity change, negative = inhibition, most hits filed as inhibitors | HEK293T ELG1-luciferase reporter, luminescence, 16 h; DNA damage induced by 5-fluorouridine; further: potency means the concentration at half of the fitted maximal effect; nearly all actives have a fitted effect of over 55% in size
#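 Overnight (16 hr) co-exposure of 2,000 cells/well to 5-fluorouridine and compound at 37 °C preceded detection. Luciferase was quantified via ONE-Glo luminescence; loss of signal denotes inhibition.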
# HT1080-NT tox: kills 2HG-producing HT-1080-NT fibrosarcoma cells. HT-1080-NT fibrosarcoma viability, CellTiter-Glo ATP luminescence, 48 h. Potency, µM (doses to about 46.1 µM), for inactives: top-dose activity, negative = less viability, most hits filed as cytotoxic. hit rate 1.6% among 360,000. AID 686970;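 further: NT is the 2HG producing partner of a matched IDH1 knockdown line; potency means the concentration at half of the fitted maximal effect; 0% = DMSO-treated cells and -100% = media-only wells without cells; nearly all actives have a fitted effect of over 55% in size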
#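 Read-out is CellTiter-Glo luminescence after 10 minutes at room temperature, following 48 hours' compound treatment of HT-1080-NT cells (750 cells/well, RPMI, 5% FBS, 37 degrees C).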
# HT1080 IDH1KD tx: HT-1080 IDH1 knockdown cell toxicity (counter line); Potency, µM (titrated, usually from 46.1 µM), inactives show at the top dose activity, negative = toxicity, hits mostly cytotoxic; AID 686971; hit rate 2% among 360,000; HT-1080 IDH1 knockdown viability, ATP luminescence, 48 h;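 further: potency means the concentration at half of the fitted maximal effect; 0% = DMSO wells and -100% = cell-free medium wells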
#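 Viability of IDH1-knockdown HT-1080 fibrosarcoma cells was assessed by CellTiter-Glo after 48 h at 37 °C with titrated compound; concentration-effect curves were classified by fit quality and response size.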
# TDP1 cell CPT: DT40-hTDP1 cell growth loss with CPT; chicken DT40 Tdp1-/-;hTDP1 cells + 20 nM CPT, ATP luminescence, 48 h; Potency, µM (series often up to 46.2 µM), for the others: at the top dose activity change, negative = growth inhibition, usual class: inhibitors; hit rate 12% among 420,000; AID 686979; further: potency means the concentration at half of the fitted maximal effect; nearly all actives have a fitted effect of over 55% in size
#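 Chicken DT40 Tdp1-/- cells stably complemented with human TDP1 were seeded at 400 cells/well in medium containing 20 nM camptothecin, exposed to pin-transferred compounds, and grown at 37 °C for at least 48 hr. Viability was read as ATP luminescence.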
# Starred values were filed as active, the others as inactive; ? = inconclusive; / = no result shown; [ ] = remark or other dose. The list is not random: actives were taken first. Their share in the collection is about 19%. Unless noted, the call rests on the fitted dose curve; in most records, active means well fitted curve in the direction sought with a large enough effect; inconclusive means small, poorly fitted or top-dose-only effect, or another doubt; inactive means no such curve, though single readings can be large; an effect the other way counts as inactive or inconclusive. Unless noted, on the % scale 0 is the no-effect control and ±100 the full control effect.
SMILES,IL1B secr inh,DT40 TDP1 no CPT,ELG1 repair inh,HT1080-NT tox,HT1080 IDH1KD tx,TDP1 cell CPT
O=S(=O)(F)c1ccc2nc(-c3cccc(Sc4ccccc4)c3)cc(Cl)c2c1,16.2,0.0%,-0.2%,3.0%,14.2%,6.7%
O=C(Cn1cc(C(=O)c2ccccc2)c2ccccc21)Nc1ccc(Br)cc1,/,23.1µM*,/,/,/,?
C[C@@H](Cc1ccc(OCC(=O)O)cc1)NC[C@H](O)c1cccc(Cl)c1,/,-14.7%,/,/,/,0.6%
CC(C)NC(C)C,/,-0.1%,/,/,/,1.7%
Cc1cccc(Cn2c(=O)n(CC3CCC(C(=O)N4CCC(C)CC4)CC3)c(=O)c3sccc32)c1 (centres undefined),/,16.4µM*,/,/,/,20.6µM*
CCC1(CC)COP(=O)(OCC(Cl)CCl)OC1 (centres undefined),10.5,-3.8%,/,-6.4%,-1.1%,0.5%
C[C@H](CO)N1C[C@H](C)[C@@H](CN(C)S(=O)(=O)c2cccs2)Oc2ccc(NC(=O)Nc3ccc4c(c3)OCO4)cc2C1=O,?,18.4µM*,?,-0.3%,-5.7%,20.6µM*
CC(C)OC(=O)Nc1cccc(Cl)c1,/,2.8%,/,/,/,-1.3%
Cc1nnc(NC(=O)c2cccn(Cc3cccc([N+](=O)[O-])c3)c2=O)s1,/,-4.7%,/,/,/,-12.5%
COC(=O)C1=C(c2ccc(OCc3ccccc3)cc2)C[C@@H]2CC[C@H]1N2C(=O)NCc1ccc(N(C)C)cc1,31.6,?,?,3.9%,10.0%,?
COc1cc(CC(C)N)cc(OC)c1OC (centres undefined),/,-6.3%[92.5 µM],/,/,/,3.5%[92.5 µM]
Cc1ccc(S(=O)(=O)N2CCC(C(=O)N3CCC4(CC3)OCCO4)CC2)cc1,-9.4,-3.0%,10.4%,-0.5%[9.24 µM],-4.8%,-21.7%
CCN(CC)/[N+]([O-])=N/O,/,-13.0%,/,/,/,-9.0%
CCCC(C)C1(CC)C(=O)N=C(S)NC1=O (centres undefined),/,2.8%,/,/,/,0.7%
O=C(c1ccc2c(c1)N(Cc1ccc(F)cc1)CCS2)N1CCC2(CC1)OCCO2,-65.0*,?,-1.2%,-12.0%,0.1%,?
CCc1cc(=O)oc2c(C)c(OCC(=O)N3C[C@H]4C[C@@H](C3)c3cccc(=O)n3C4)ccc12,1.2,-1.0%,22.2%,-0.6%,0.3%,7.5%
CC(C)CCNC(=O)Cn1c(=O)oc2cc(S(=O)(=O)N3CCc4ccccc43)ccc21,-1.3,?,?,-5.8%,-6.3%,?
CCN1CCN(c2ccc(NC(C)=O)cc2Cl)CC1,2.9,24.9%,-3.8%,0.7%,-1.2%,2.8%
CCC(C)C1NC(=O)C(C(C)=O)=C1O (centres undefined),25.7,?,-1.0%,20.6%,1.0%,16.4µM*
C=CCC1C(=O)NC(=S)NC1=O,19.0,0.9%,3.2%,23.2%,15.1%,-1.2%
CC(C)N1C(=O)c2ccccc2NS1(=O)=O,/,-6.6%,/,/,/,5.8%
COc1cccc(C(=O)C2CCCN(Cc3cccc4c3OCO4)C2)c1 (centres undefined),4.3,?,5.1%,-29.2%,-14.9%,?
Cn1c(N)c(C(=O)COC(=O)Cc2ccccc2)c(=O)n(C)c1=O,17.5,0.4%,0.0%,4.3%,-12.4%,1.9%
COC(=O)C1=C(c2ccc(OCc3ccccc3)cc2)C[C@@H]2CC[C@H]1N2C(=O)NCCCc1ccccc1,-11.5,13µM*,-15.4%,-0.8%,-24.3%,14.6µM*
COC(=O)C1=C(c2ccc(OC(F)(F)F)cc2)C[C@@H]2CC[C@H]1N2C(=O)N1CCOCC1,0.0,1.84µM*,22.2%,-18.2%,2.4%,2.59µM*
SMILES,IL1B secr inh,DT40 TDP1 no CPT,ELG1 repair inh,HT1080-NT tox,HT1080 IDH1KD tx,TDP1 cell CPT
CCOc1ccc(CN2C(=O)c3ccccc3Sc3ccc(C(=O)N4CCC5(CC4)OCCO5)cc32)cc1,/,?,/,/,/,18.4µM*
O=C(c1ccccc1F)N1C[C@H]2C[C@@H](C1)c1cccc(=O)n1C2,-12.9,9.4%,-3.0%,14.5%,-0.3%,21.1%
CCOC(=O)[C@]12Cc3cc(Cl)ccc3[C@H]1N(CC(=O)OC)C(=O)c1ccccc12,/,4.11µM*,/,5.8µM*,7.31µM*,9.2µM*
COc1cccc(N2C(=O)NC(=O)/C(=C/c3ccc4c5c(cccc35)CC4)C2=O)c1,/,/,1.4%,/,/,/
C=C1CC[C@@]2(O)[C@H]3Cc4ccc(O)c5c4[C@@]2(CCN3CC2CC2)[C@H]1O5,-0.2,0.6%,-2.2%,-15.6%,8.8%,1.3%
CC(NC1CCCCC1)C(O)C12CC3CC(CC(C3)C1)C2 (centres undefined),-54.7*,16.4µM*,-17.7%,?,?,18.4µM*
CN1C2CCC1CC(OC(=O)C1CCC(C(=O)OC3CC4CCC(C3)N4C)(c3ccccc3)c3ccccc31)C2 (centres undefined),/,-9.7%[9.04 µM],/,/,/,-8.6%[9.04 µM]
CCCCOc1ccc(C(=O)NCCc2csc(-c3ccc(OC)cc3)n2)cc1,/,4.11µM*,/,/,/,4.61µM*
O=c1cccc2n1CC1CC2CN(c2nc(N3CCCCC3)nc(N3CCCCC3)n2)C1 (centres undefined),42.1,?,-14.2%,1.1%,1.4%,-13.1%
CCCN1CCc2cccc3c2C1Cc1ccc(O)c(O)c1-3 (centres undefined),/,-89.3%,/,/,/,3.66µM*
COC(=O)C1=C(c2ccc(OC)c(OC)c2)C[C@@H]2CC[C@H]1N2C(=O)NCCCOC(C)C,17.5,-16.8%,8.7%,4.0%,13.3%,3.4%
CC[C@H](OC(C)=O)C(C[C@H](C)N(C)C)(c1ccccc1)c1ccccc1,/,23.1µM*,-5.5%,?,?,?
O=C(Nc1ccccc1OC(=O)N1CCOCC1)N1CCOCC1,-9.8,2.2%,13.5%,15.4%,13.1%,2.2%
O=[N+]([O-])c1ccc(C[n+]2c(-c3ccccc3)cc(-c3ccccc3)cc2-c2ccccc2)cc1,?,2.31µM*,?,-19.0%,-14.4%,2.59µM*
CCc1ccc(NC(=O)CN2C(=O)C3(SCC(=O)N3c3ccc(F)c(F)c3)c3ccccc32)cc1 (centres undefined),/,?,/,/,/,18.4µM*
C=CCN1CC[C@]23c4c5ccc(O)c4OC2C(=O)CC[C@]3(O)C1C5 (some centres undefined),/,0.8%,/,/,/,21.7%
CCC(=NCc1cccnc1)c1c(O)n(-c2ccc(Cl)cc2)c(=O)[nH]c1=O,4.9,-8.8%,1.7%,?,17.9%,-0.2%
CNC(C)CCC=C(C)C (centres undefined),/,15µM*,/,/,/,?
